# Source: PubChem BioAssay
# HCMV inh: qHTS Assay for inhibitors of the human cytomegalovirus (HCMV). activity change, negative = inhibition, % at 57.5 µM. actives 4.5% (n = 410,000). AID 1259415, 2018. HFF cells, HCMV-luciferase reporter, 72 h; active compounds read low; in the data active means activity change below about -60%; inconclusive means no clear call, values can overlap the other calls; inactive means above about -39%; further: on the % scale 0 is the no-effect control and ±100 the full control effect
#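 After 16 h attachment at 37C, HFF cells received test compound and HCMV-luciferase (1 PFU/cell); reporter luminescence read 72 h later, data normalized against buffer-only and known inhibitor Salinomycin.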
# Pf growth 48h: Primary qHTS for delayed death inhibitors of the malarial parasite plastid, 48 hour incubation | P. falciparum luciferase growth in erythrocytes, 48 h | Potency, µM (titrated, usually from 28.7 µM), inactives show top-dose activity change, negative = inhibition, actives largely listed as inhibitors | actives 5.9% (n = 310,000) | AID 504832, 2011; further: potency means the concentration at half of the fitted maximal effect; on the % scale 0 is the no-effect control and ±100 the full control effect
#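 Firefly luciferase activity from engineered P. falciparum reports growth; inhibitors lower the luminescent signal. Cultures contained 2% hematocrit erythrocytes at 0.1% final parasitemia.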
# HCV inhibitor: qHTS Assay for Inhibitors of Hepatitis C Virus (HCV); Huh7.5.1 HCVcc-Cre infection, luciferase reporter, 44 h; Potency, µM (doses to about 41.8 µM), without a hit: at the top dose activity change, negative = inhibition, hits mostly inhibitors; actives 3.4% (n = 340,000); AID 651820, 2012; further: potency means the concentration at half of the fitted maximal effect; on the % scale 0 is the no-effect control and ±100 the full control effect
#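 Reporter virus HCVcc-Cre (~0.5 moi) infects cells exposed to compound; seeding density 1,000 cells/well with 4 h settling beforehand. Luminescence, 15 sec read, taken 44 h post-infection following a 15 min RT substrate incubation.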
# Shiga toxin inh: A qHTS for Small Molecule Inhibitors of Shiga Toxin | Vero cells, Shiga toxin protein synthesis inhibition reporter | inhibition, % at 38.7 µM | actives 9.2% (n = 290,000); in the data active means inhibition mostly above about 28%, no sharp cut-off; inactive means mostly below about 43%; further: 0% is about no effect
# Pf growth 96h: Primary qHTS for delayed death inhibitors of the malarial parasite plastid, 96 hour incubation | actives 6.9% (n = 320,000) | Potency, µM (highest dose often 28.7 µM), inactives show top-dose activity change, negative = inhibition, most hits filed as inhibitors | P. falciparum luciferase reporter growth, 96 h; further: potency means the concentration at half of the fitted maximal effect; on the % scale 0 is the no-effect control and ±100 the full control effect
#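 Compounds incubated with erythrocytes infected by luciferase-expressing P. falciparum (2% hematocrit, 0.05% parasitemia final) for 96 hours, 37 C in 5% CO2. Growth inhibition scored as decreased luciferase luminescence.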
# CHX counter: Cycloheximide Counterscreen for Small Molecule Inhibitors of Shiga Toxin | AID 2314, 2010 | actives 12% (n = 300,000) | cell reporter, cycloheximide protein synthesis inhibition counterscreen | max response, %; in the data active means max response mostly above about 13%, no sharp cut-off; inactive means mostly below about 14%; further: read at 38.3 µM for the half of the compounds with a filed dose; 0% is about no effect
# * hit, by the source's call; i = inactive; ? = inconclusive; . = no result shown; + = active, no number; [ ] = another dose, or the depositor's remark. A selection: hits, their analogues and other compounds. The true share with any hit is near 21%. Unless noted, the call rests on the fitted dose curve; in most records, active means well fitted inhibition curve with a large enough effect; inconclusive means small, poorly fitted or top-dose-only effect, or another doubt; inactive means no such curve, though single readings can be large or run the other way.
SMILES,HCMV inh,Pf growth 48h,HCV inhibitor,Shiga toxin inh,Pf growth 96h,CHX counter
O=C(NNC(=O)[C@@H]1CCCC[C@@H]1C(=O)O)Nc1ccccc1,27.5,27.2%,7.4%,65.1*,-25.9%,15.1*
CC(OC(=O)c1cc2sccc2n1C)C(=O)NCc1cccs1 (stereo not given),?,33.4%,?,21.3,.,5.7
Cn1ccnc1CN1CCN(C(=O)c2cc(COc3ccc(F)c(F)c3)on2)CC1,5.2,4.4%,2.8%,-12.7,52.8%,15.5
CC(C)(C)NC(=O)C(c1ccc(O)cc1)N(C(=O)CCC(=O)Nc1ccccn1)c1ccc(F)cc1 (stereo not given),-13.5,-4.1%,-1.3%,-11.6,?,-6.1
COc1ccc(Nc2cc3c(cn2)cc(-c2cccc(F)c2)n3C)cn1,-37.6,.,.,.,.,.
Cc1ccccc1-n1nc2c(c1NC(=O)/C=C\c1ccc3c(c1)OCO3)CSC2,54.1,?,?,-5.8,11.7µM*,-3.7
CC(C)NC(=O)CSc1nnc2sc3ccccc3n12,27.6,40.3%,7.6%,24.0,-3.5%,26.8*
CN(C)CCNC(=O)c1cccc(-c2cc(NC=O)c3ncc(-c4cccc(C(F)(F)F)c4)n3c2)c1,-61.5*,.,.,.,.,.
Cc1ccc(S(=O)(=O)N2CCN(C(=O)c3cc(-c4cccs4)nn3-c3ccccc3)CC2)cc1,-1.7,-1.8%,-1.4%,.,7.5%,.
CCOC(=O)Cn1c2c(c(=N)c3c1CCC3)CCC2,2.5,1.04µM*,-15.2%,43.7,-0.2%,-0.8
COC(=O)c1cc(NC(=O)c2c(C)noc2C)ccc1N1CCOCC1,5.5,72.0%,7.9%,13.7,1.0%,-0.7
CCN(CC(=O)Nc1cccc(OC)c1)C(=O)c1ccco1,1.0,44.7%,-16.0%,6.0,-17.3%,2.7
CCCN1C(=O)C2(c3ccccc31)c1c(oc3cc(C)c(C)cc3c1=O)C(=O)N2CCCOC (stereo not given),73.5,.,.,.,.,.
Cn1c(C(=O)N2CCN(Cc3ccc4c(c3)OCO4)CC2)cc2sccc21,-25.2,?,?,-18.3,10.4µM*,-8.1
CC(OC(=O)c1ccc(Cl)c(S(=O)(=O)N2CCOCC2)c1)C(=O)NC1CCCCC1C (stereo not given),-8.2,-8.5%,4.6%,3.5,?,3.2
COc1ccc(NC(=O)C2(C)Cc3c(-c4cccc(NC(C)=O)c4)ccnc3O2)cn1 (stereo not given),-71.6*,.,.,.,.,.
CCOC(=O)C1CCCN(C(=O)c2ccc(Cn3c(=S)[nH]c4cc(C(=O)OC)ccc4c3=O)cc2)C1 (stereo not given),47.5,?,?,42.7,11.7µM*,14.0
Cc1cc(NC(=O)COc2ccc(C(C)(C)C)cc2)no1,-31.8,16.7%,-1.3%,49.8*,27.7%,31.7*
COC(=O)c1ccc(NC(=O)c2cc3sccc3n2C)cc1,-25.0,48.0%,-4.9%,121.7*,5.6%,39.7*
CN(C)C=NC(=O)c1cc(C(=O)c2ccc(C(C)(C)C)cc2)c[nH]1,114.3,i,-5.3%,82.6*,411.1%,44.3*
Cc1cc(/C=C2/SC(=O)NC2=O)c(C)n1-c1ccc(N2CCOCC2)cc1,?,-28.8%,13.2%,23.5,-6.7%,8.2
COc1cccc(CN(C)C(=O)/C=C/c2ccc(S(=O)(=O)N3CCCCCC3)cc2)c1,-25.3,11.7µM*,?,-21.7,11.7µM*,-1.4
Cc1ccc(C(=O)NC(C(=O)Nc2ccccc2)c2ccccc2)cc1 (stereo not given),-29.9,9.28µM*,1.5%,-0.3,-6.6%,6.7
COc1ccc(NC(=O)NC23CC4CC(CC(C4)C2)C3)cc1OC,-18.7,?,-20.2%,-2.4,?,9.2
CCOC(=O)Nc1sc2c(c1C#N)CCC(C)C2 (stereo not given),.,114.3%,-21.9%,91.4*,?,46.4*
SMILES,HCMV inh,Pf growth 48h,HCV inhibitor,Shiga toxin inh,Pf growth 96h,CHX counter
COc1cc(-c2nc3ccc4ccccc4c3c3c2CCC3)cc(OC)c1O,-31.2,-78.2%,?,-11.6,18.8%,0.3
CC(=O)Oc1c(Cl)cc(Cl)cc1/C=C/c1ccc2ccccc2n1,-17.8,-11.2%,-19.0%,9.6,-11.8%,-3.0
CC(C)N(C(=O)[C@H]1C[C@H](CC(=O)NCCN2CCOCC2)C(=O)N2CCc3c([nH]c4ccc(Cl)cc34)[C@]12C)C(C)C,-5.1,.,?,.,.,.
CC(C)/C(=N\NC(=O)Nc1ccccc1)c1ccccc1,-23.3,?,7.3%,26.7,?,18.3
c1ccc2[nH]c(NCCCc3cnc[nH]3)nc2c1,.,.,.,-8.9,.,13.3
CC(C)N(Cc1ccccc1)C(=O)COC(=O)c1cc[n+]([O-])cc1,-12.0,.,-15.6%,.,.,.
Cc1nn(C)c(C)c1NC(=O)c1ccc(Br)o1,16.9,8.8%,-5.0%,-11.7,-10.3%,3.8
COC(=O)[C@H](CCSC)NC(=O)Nc1cc(OC)cc(OC)c1,-3.4,26.1%,5.9%,19.4,?,9.1
